Here are results for 39 compounds from PubChem BioAssay (NCATS).

Records with an inconclusive call do not appear. A call without a number means that no potency is given here. The source made the active and inactive calls. The call rests on the fitted dose curve; in most records, active means well fitted curve in the direction sought with a large enough effect; inconclusive means small, poorly fitted or top-dose-only effect, or another doubt; inactive means no such curve, though single readings can be large or run the other way.
Potency means the concentration at half of the fitted maximal effect.

A short description of the test: qHTS for Inhibitors of the vitamin D receptor (VDR): Hit Validation using a Texas Red Assay (AID 602201). The note with it: VDR coregulator binding, Texas Red fluorescence polarization, agonist-bound VDR ligand-binding domain; series mostly up to 57.1 µM. The method in brief:
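After a 2-hour room-temperature incubation, polarization of Texas-Red emission was read (Ex 595 nm/Em 615 nm). Final mix contained 7 nM Texas Red, 1.5 uM VDR-LBD and LG19078.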
Background: qHTS replaces the single test concentration by a dilution series.
With `COc1ccc(C2=CC(=O)N(Nc3ccccc3)C2=O)cc1`, the Potency was 10 µM (active).
Turning to `O=C(/C=C/c1cc(Br)ccc1O)c1ccco1`, the Potency result was “inactive”.
The value for `CC1=CC(=O)C(C(C)C)=CC1=NC(=O)c1ccc(C)cc1` was “inactive”.
The value for `O=C(O)CN1C(=O)/C(=C\c2cc(Br)ccc2OCc2ccc(Cl)cc2Cl)SC1=S` was “inactive”.
Regarding `O=C1C(=O)c2c(C(=O)c3ccccc3)coc2-c2ccccc21`, the Potency entry is “inactive”.
For `Nc1cc(S(=O)(=O)Nc2ccccc2Cl)ccc1N1CCCCC1`, the Potency is 5.62 µM (active).
Take `CSc1nnc(NC(=O)c2nc(S(=O)(=O)Cc3ccccc3)ncc2Cl)s1`: the Potency is 28.2 µM (active).
The value for `O=c1[nH]c(/C=C/c2ccccc2)c([N+](=O)[O-])c(=O)[nH]1` was “inactive”; that for `Nc1nc(-c2cccc(F)c2)cs1` was “inactive”; that for `COc1cc(/C=C2\C(=O)ON=C2c2ccccc2)cc(Br)c1O` was “inactive”.
In the case of `NC(=O)c1c(N)sc2c1CCCCC2`, the Potency was 14.1 µM (active).
`Nc1c(C(=O)N2CCCCC2)sc(=S)n1-c1ccccc1`: the Potency was 35.5 µM (active).
In the case of `O=C1/C(=C/c2cccc([N+](=O)[O-])c2)CCc2ccccc21`, the Potency was 31.6 µM (active).
As for `COc1cc(/C=C2\C(=O)ON=C2c2ccccc2)cc(Cl)c1O`, the Potency entry is “inactive”.
For the compound `CC(=O)N(C(C)=O)N1C(=O)C2C3c4ccccc4C(c4ccccc43)C2C1=O` (centres undefined), the Potency entry is “inactive”.
The value for `O=C(O)CSc1cc(NS(=O)(=O)c2cccc([N+](=O)[O-])c2)c2ccccc2c1O` was 2.82 µM (active).
With `[O-]/[N+](=C/c1ccc(F)cc1)c1ccc(Cl)cc1`, the Potency result was “inactive”.
As for `CCN(CC)S(=O)(=O)c1cc(NC(=O)c2ccc3c(c2)NC(=O)C(C)S3)ccc1C` (centres undefined), the Potency result was “inactive”.
The value for `O=c1[nH]c(/C=C\c2cccc(Cl)c2)nc(O)c1[N+](=O)[O-]` was “inactive”; that for `Cc1nc(NC(=O)c2ccc(Cl)cc2)sc1Cc1ccc2c(c1)OCO2` was “inactive”.
Turning to `CCOC(=O)/C(C#N)=C1\C(=O)N(Cc2ccccc2)c2ccccc21`, the Potency result is “inactive”.
The value for `O=C1NN(c2ccc(F)c(Cl)c2)C(=O)/C1=C\c1cccc(OC(=O)c2cccs2)c1` was “inactive”.
The value for `O=C(/C=C/c1cccc([N+](=O)[O-])c1)c1cccs1` was 14.1 µM (active); that for `CN1C(=O)C(Cl)(Cl)C(=O)c2ccccc21` was “inactive”; that for `CC(C)CN1C(=O)/C(=C(/C#N)C(=O)NC2CCCCC2)c2ccccc21` was 3.55 µM (active).
The value for `O=[N+]([O-])c1c(Nc2ccc(O)cc2)cc(Cl)c2nonc12` was 3.16 µM (active); that for `CN1CCN(C(=S)C(=O)Nc2ccc(Br)cc2)CC1` was 17.8 µM (active).
As for `c1ccc(-c2nnc3sc(-c4csc5c4CCCC5)nn23)cc1`, the Potency was 22.4 µM (active).
Consider `COc1cc(/C=C/C(=O)c2ccc(F)cc2)cc(OC)c1OC`, for which the Potency result was “inactive”.
With `CCOC(=O)c1c(-c2ccccc2)csc1NC(=O)c1nc(S(=O)(=O)CC)ncc1Cl`, the Potency is 3.55 µM (active).
In the case of `O=[N+]([O-])c1c(NCCCO)cc(Sc2ccc(Cl)cc2)c2nonc12`, the Potency is 15.8 µM (active).
As to `O=C(O)c1cccc(CN2C(=O)S/C(=C/c3cccc([N+](=O)[O-])c3)C2=O)c1`, the Potency was 20 µM (active).
The value for `CC(C)(C)C(=O)Nc1ccc2c(c1)C(=O)C(=O)c1ccccc1-2` was 3.16 µM (active); that for `Cc1cccc(CS(=O)(=O)c2ncc(Cl)c(C(=O)NCc3ccccc3)n2)c1` was “inactive”.
Consider `O=C(/C=C/c1ccc([N+](=O)[O-])cc1)c1cccs1`, for which the Potency is 25.1 µM (active).
As to `CN1CCN(C(=O)c2sc(=S)n(-c3ccccc3)c2N)CC1`, the Potency entry was “inactive”.
With `CCOc1ccc(C(=O)CC(C(=O)O)N2CCCCC2)cc1` (centres undefined), the Potency entry is “inactive”.
For the compound `CNc1ccc(Br)cc(C(=O)/C=C/c2cccc(Cl)c2Cl)c1=O`, the Potency was 3.55 µM (active).
For `C=CCOc1c(Br)cc(/C=C2/C(=O)ON=C2C)cc1OC`, the Potency entry was “inactive”.
